Most compounds without a hit are left out; they make up all but 10% or so of the library.
CtBP-E1A inh: CtBP/E1A binding inhibition; AlphaScreen GST-E1A/His-CtBP binding, 1536-well; stronger effect = lower value; activity change, % (concentration not given with the values); AID 651724; hit rate 0.49% among 340,000; in the data active = activity change below about -65%; inconclusive = mostly about -30% to -63%; also: % is scaled to controls: 0 for no effect and ±100 for the full control effect
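Homogeneous bead-based format: GST-tagged E1A captured on glutathione donor beads, His-tagged CtBP on nickel acceptor beads; compounds precede bead addition by 2 h at 37 °C.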
Six1-Eya2 blk: blocks human Six1 binding to Eya2; Q15475+O00167; AlphaScreen GST-Six1/His-Eya2 binding, biochemical; stronger effect = lower value; activity change, % (no concentration beside the values); hit rate 0.56% among 360,000; AID 651725; in the data active = activity change below about -65%; inconclusive = mostly about -30% to -63%; also: % is scaled to controls: 0 for no effect and ±100 for the full control effect
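GST-Six1 + His-Eya2 (5X stock: 250/500 nM); Tris pH 8.0, 300 mM NaCl, 0.05% BSA, 0.02% Tween 20; GSH donor/Ni acceptor beads; 1 h 37 °C dark; AlphaScreen readout.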
G9a inh: G9a (human) methyltransferase inhibition | G9a H3K9 monomethylation, AlphaScreen, 2 h | AID 504332 | Q96KQ7 | Potency, µM (top dose mostly 102 µM), without a hit: at the top dose activity, negative = inhibition, hits mostly inhibitors | hit rate 8.8% among 350,000; also: potency is read from the fitted curve at half-maximal effect; % is scaled to controls: 0 for no effect and ±100 for the full control effect; nearly all actives have a fitted effect of over 75% in size
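Step 1: enzyme (final 20 nM) with compound, 15 min RT. Step 2: substrate peptide 500 nM and SAM 20 uM, 2 h RT. Step 3: anti-H3K9me1 antibody and AlphaScreen beads, 10 min, then plate read.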
JMJD2A Tudor: JMJD2A Tudor domain (human) inhibition. O75164. AlphaScreen JMJD2A-Tudor / H3K4me3 peptide binding. Potency, µM (top dose mostly 114 µM), inactives show at the highest dose activity change, negative = inhibition, hits mostly inhibitors. hit rate 4.4% among 390,000. AID 504339; also: potency is read from the fitted curve at half-maximal effect; % is scaled to controls: 0 for no effect and ±100 for the full control effect; nearly all actives have a fitted effect of over 50% in size
HP1b binding inh: blocks HP1-beta chromodomain binding to methylated histone tails; Potency, µM (titrated, usually from 114 µM), for inactives: at the highest dose activity change, negative = inhibition, usual class: inhibitors; hit rate 0.56% among 390,000; P83916; AlphaScreen HP1-beta / biotin-H3K9me3 peptide binding; also: potency is read from the fitted curve at half-maximal effect; nearly all actives have a fitted effect of over 70% in size
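AlphaScreen: HP1-beta (50 nM) preformed 30 min with biotin-H3(1-18)K9me3 peptide (50 nM) in PBS pH 7.4, 0.01% Tween-20. Compound added for 30 min at RT, then streptavidin donor/nickel chelate acceptor beads (10 ug/mL) for 30 min.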
BAZ2B block: blocks human BAZ2B; hit rate 4.4% among 360,000; AlphaScreen BAZ2B-H3K14Ac peptide displacement; Potency, µM (series often up to 114 µM), inactives show top-dose activity change, negative = inhibition, most hits filed as inhibitors; also: potency is read from the fitted curve at half-maximal effect; % is scaled to controls: 0 for no effect and ±100 for the full control effect; nearly all actives have a fitted effect of over 60% in size
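AlphaScreen displacement of biotin-H3(5-23)K14Ac peptide (50 nM final) from BAZ2B (50 nM final) in PBS pH 7.4, 0.01% Tween-20; complex preformed 30 min RT, then compounds (top 110 uM) 30 min RT, beads 20 min dark.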
* hit, by the source's call; ? = inconclusive; . = not tested or not shown; [ ] = another dose, or the depositor's remark. Unless noted, calls follow the shape of the dose curve; as a rule, active = well fitted inhibition curve with a large enough effect; inconclusive = small, poorly fitted or top-dose-only effect; inactive = no such curve, though single readings can be large or run the other way.

SMILES	CtBP-E1A inh	Six1-Eya2 blk	G9a inh	JMJD2A Tudor	HP1b binding inh	BAZ2B block
COC(=O)c1ccc2c(=O)[nH]c(CSc3nc(C)cs3)nc2c1	-2	-3	40µM*	-8%	11%	-16%
CC1=C(C(=O)O)N2C(=O)C(NC(=O)C(N)c3ccc(O)cc3)C2SC1 (stereo not drawn)	.	.	-29%[2.33 µM]	.	.	.
C[C@@H](C(=O)OCC(=O)NCCc1ccc(S(N)(=O)=O)cc1)N1C(=O)C2CCCCC2C1=O (stereo partly drawn)	6	0	7%	1%	18%	5%
O=C(O)Cc1ccc(N=Nc2c(O)c(C(=O)O)cc3ccccc23)cc1	-11	?	40µM*	56µM*	50µM*	28µM*
N[C@@H](Cc1cnc[nH]1)C(=O)Nc1ccc2ccccc2c1	-12	-2	.	?	13%	.
Cc1oc(-c2cccs2)nc1CS(=O)CC(=O)NCCc1ccccc1 (stereo not drawn)	-1	-2	50µM*	-26%	21%	-25%
CC1CCCN(S(=O)(=O)c2ccc3[nH]c4c(c3c2)CCCC4)C1 (stereo not drawn)	-19	-15	.	?	?	25µM*
Cc1ccc(Nc2nnc(SCC(=O)Nc3cccc(S(=O)(=O)N4CCCCC4)c3)s2)cc1	-6	-13	40µM*	-28%[57.1 µM]	14%	-20%
CC(NC(=O)CN1C(=O)NC2(CCc3ccccc32)C1=O)c1ccc2c(c1)OCCO2 (stereo not drawn)	-1	4	-2%[59 µM]	-13%	22%	-6%
CCNc1ccc(Br)cc(C(=O)/C=C/c2c(Cl)cccc2Cl)c1=O	-3	-12	4µM*	89µM*	?	25µM*
COc1ccc(C(=O)NC2=NCCS2)cc1S(=O)(=O)N1CCCCC1C (stereo not drawn)	.	-2	-29%	-12%	35%	-10%
COC(=O)[C@@]12C[C@@H](CC(=O)N3CCC(c4ccccc4)CC3)C(=O)N(CCc3ccc(OC)c(OC)c3)C1=CCC(C)(C)C2	-19	-19	.	.	.	.
O=C1/C(=C/c2ccccc2F)SC(=S)N1CCC(=O)N1CCCCC1CCO (stereo not drawn)	-14	-8	.	?	-17%	?
CNC[C@@H]1Oc2cc(Br)ccc2S(=O)(=O)N([C@H](C)CO)C[C@@H]1C	-15	6	.	.	.	.
N#CCCN(C(=O)COC(=O)CCc1ccccc1)c1ccccc1	-1	-4	12%	0%	23%[57 µM]	-14%
COc1ccc(N/C=C2\CCc3ccccc3C2=O)cc1	18	5	2µM*	15%	54%	14%
Cc1ccc(NC(=O)CCS(=O)(=O)c2ccc3nc(C)sc3c2)cc1	4	10	27%	-27%	26%	-3%
O=C(Oc1cc(-c2ccccc2)no1)c1ccc(Cl)cc1	10	7	79µM*	-28%[11.4 µM]	23%	?
CCCC(=O)NC(c1ccc(Cl)cc1Cl)c1ccc2cccnc2c1O (stereo not drawn)	-73*	?	20%	-19%	44%	-2%
Cc1cccc(NS(=O)(=O)c2ccc3c(c2)C(C)(C)C(=O)N3C)c1	.	.	-19%[59 µM]	-11%	45%	2%
O=C(CN1C(=O)NC2(CCCC2)C1=O)Nc1ccc(Cl)cc1C(F)(F)F	-12	-2	11%[59 µM]	-3%	50%	0%
CCN1CCN(c2ccc(S(=O)(=O)N3CCOCC3)cc2NC(=O)/C=C/c2ccc(OC)c(OC)c2)CC1	3	-4	14µM*	-20%	10%	6%
COc1ccc(N2CCN(c3ncnc4sc(C(=O)NCC5CCCO5)c(C)c34)CC2)cc1 (stereo not drawn)	-18	-11	40µM*	?	-19%	-22%
O=C(CN1CCCC1)N1c2ccccc2Sc2ccc(C(F)(F)F)cc21	-1	-3	?	-24%	17%	4%
CCCNC(=O)C1CCC(Cn2c(=O)c3sccc3n(CC(=O)N3CCCC3)c2=O)CC1 (stereo not drawn)	.	.	13%[59 µM]	-9%	38%	-12%
SMILES	CtBP-E1A inh	Six1-Eya2 blk	G9a inh	JMJD2A Tudor	HP1b binding inh	BAZ2B block
Cn1nccc1C(=O)NC1CCN(Cc2ccccc2)CC1	7	3	23%	-6%	23%	-13%
C=CCc1cc(OC)ccc1OCC(O)CN1CCN(c2ccc(OC)cc2)CC1 (stereo not drawn)	?	?	28µM*	45µM*	-42%	35µM*
Cc1cccc2c1NC(=O)/C2=C\C(=O)c1cccs1	-15	0	?	-25%	8%	-30%
COC(=O)c1ccc(CN2C(=O)NC3(CCC(C)CC3)C2=O)cc1 (stereo not drawn)	-2	32	-2%	-24%	10%	.
Cc1ccc(C2CC(=O)Nc3cc4c(cc32)OCCO4)cc1Br (stereo not drawn)	.	.	?	?	-18%	?
CNc1ccccc1C(C)(C)c1cc(-c2cccc(OC)c2)no1	3	-28	1.6µM*	-14%	32%	-32%
Cc1cc2c(cc(C(=O)N3CCC(C(=O)N4CCCC4)CC3)n2Cc2c(F)cccc2Cl)o1	-9	-2	50µM*	56µM*	-23%	?
CCOC(=O)c1ccc(N2C(=O)CC(N3CCC(Nc4ccc(F)cc4)CC3)C2=O)cc1 (stereo not drawn)	5	-1	10µM*	?	12%	-31%
COc1cc(OC)nc(Oc2cc(C=O)ccc2OC)n1	-8	6	-1%	-10%	0%	2%
CCOC(=O)N1CCc2c(sc(NCc3sccc3C)c2C(=O)Nc2ccccc2OCC)C1	.	.	8.9µM*	?	7%	-23%
COCCCNC(=O)Nc1cc(C(=O)NCc2ccc(OC)cc2)ccc1N1CCCC1	.	.	-8%[59 µM]	-14%	25%	-20%
COC(=O)c1ccc(N2C(=O)CC(N(C)Cc3ccccc3)C2=O)cc1 (stereo not drawn)	1	5	?	-20%	34%	-3%
C#CCOCCOCCOCCNc1nc(N2CCOCC2)nc(N2CCN(C(=O)[C@H](CCCN=C(N)N)n3cc(C(N)[C@@H](C)CC)nn3)CC2)n1 (stereo partly drawn)	-1	4	.	-20%	28%	.
Cc1cc(C)nc(NS(=O)(=O)c2ccc(NC(=S)NC(=O)c3ccco3)cc2)n1	12	-4	50µM*	-13%	2%	1%
O=[N+]([O-])/C(C(Cl)=C(Cl)Cl)=C(/NC1CC1)Sc1ccccc1	6	8	40µM*	?	31%	-24%
O=C(CC1C(=O)NCCN1Cc1ccc(F)cc1Cl)NC1CCCCCCC1 (stereo not drawn)	3	-7	45µM*	-9%	21%	-19%
O=C(Nc1nc2c(F)cc(F)cc2s1)c1ccco1	-20	4	-12%	-15%	20%	4%
COc1ccc(/C=N/NC(=O)c2cccc(S(=O)(=O)N3CCCC3)c2)cc1O	?	-14	23%[12.7 µM]	-21%	34%	1%
CC(C)(C)c1nc(CN2CCOCC2)cc(CN2CCOCC2)c1O	0	-10	-8%[12.7 µM]	32µM*	14%	-32%

From PubChem
